The nature of assay [1]: reducers of endogenous Her2 protein level, primary screen, SKBR3 breast tumor cells, AlphaScreen, ATP viability (AID 461;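 active = Her2 level under about 52% in both replicate screens, with viability over 70% of control, limit read from the data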;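 as to Her2 level: lower value means less Her2 protein in the cells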;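 as to viability: percent of carrier control wells set as 100% viability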). The following applies: 18-24 h, measured here: SKBR3 viability, ATP luminescence, at 10 µM. On the technique in general: Bead proximity is the source of the signal in Alpha formats.
Assay [2] has as its target Receptor tyrosine-protein kinase erbB-2 (Homo sapiens) (UniProt P04626). The assay is described as above. The following applies: 18-24 h, at 10 µM, stronger effect = lower value.
A short description of assay [3]: SK-BR-3 cell growth inhibitors, pilot screen, 24 h, human (AID 572;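 active = viability at or below 10% of carrier control in both of two separate runs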;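 also: compound exposure lasted between 18 and 24 h rather than exactly 24 h; 100% = carrier-treated control wells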). Conditions: SK-BR-3 viability, CellTiter-Glo luminescence, at 10 µM, stronger effect = lower value.
The nature of assay [4]: HUVEC growth inhibition – cell-based, human, primary screen (AID 575;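 active = viability at or below 30% in both replicate assays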;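 also: 100% = median of untreated cell wells with 0.1% DMSO on each plate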). The following applies: HUVEC proliferation, CellTiter-Glo luminescence, 72 h; at 10 µM; stronger effect = lower value.
The nature of assay [5]: growth inhibitors of H69AR lung tumor, primary screen, human, duplicate replicates (AID 580).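 Also: 100% = mean luminescence of untreated wells and 0% = no signal.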 The following applies: H69AR lung tumor cells viability, ATP luminescence, 72 h; at 10 µM; stronger effect = lower value.
The nature of assay [6]: reversal of MRP1-mediated doxorubicin resistance, pilot screen, H69AR cells, doxorubicin co-treatment (AID 601;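 active = viability loss from added drug above about 55%, and viability with drug at most 40%, in both replicates, limit read from the data, passing the limit was not always enough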). Conditions: CellTiter-Glo, 72 h, at 10 µM; for differential viability (reversal): stronger effect = higher value. On the technique in general: ATP-based viability assays read luminescence as a measure of living cells.
The mark [7] stands for this setting: H69AR cells + 2 uM doxorubicin, measured here: viability with 2 uM doxorubicin, stronger effect = lower value.
The mark [8] stands for this setting: H69AR cells, compound alone cytotoxicity.

Calls of active or inactive are those of the source.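 The calls were made as follows, unless noted: active = viability at or under a set limit in both replicates, limit being median viability minus 3 SD (cut at about 48% in these data, passing the limit was not always enough); inconclusive = at or under the limit in just one replicate; inactive = at or above the limit in both replicates.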

Chain of Receptor tyrosine-protein kinase erbB-2 (Homo sapiens) (P04626 whole entry, looked up): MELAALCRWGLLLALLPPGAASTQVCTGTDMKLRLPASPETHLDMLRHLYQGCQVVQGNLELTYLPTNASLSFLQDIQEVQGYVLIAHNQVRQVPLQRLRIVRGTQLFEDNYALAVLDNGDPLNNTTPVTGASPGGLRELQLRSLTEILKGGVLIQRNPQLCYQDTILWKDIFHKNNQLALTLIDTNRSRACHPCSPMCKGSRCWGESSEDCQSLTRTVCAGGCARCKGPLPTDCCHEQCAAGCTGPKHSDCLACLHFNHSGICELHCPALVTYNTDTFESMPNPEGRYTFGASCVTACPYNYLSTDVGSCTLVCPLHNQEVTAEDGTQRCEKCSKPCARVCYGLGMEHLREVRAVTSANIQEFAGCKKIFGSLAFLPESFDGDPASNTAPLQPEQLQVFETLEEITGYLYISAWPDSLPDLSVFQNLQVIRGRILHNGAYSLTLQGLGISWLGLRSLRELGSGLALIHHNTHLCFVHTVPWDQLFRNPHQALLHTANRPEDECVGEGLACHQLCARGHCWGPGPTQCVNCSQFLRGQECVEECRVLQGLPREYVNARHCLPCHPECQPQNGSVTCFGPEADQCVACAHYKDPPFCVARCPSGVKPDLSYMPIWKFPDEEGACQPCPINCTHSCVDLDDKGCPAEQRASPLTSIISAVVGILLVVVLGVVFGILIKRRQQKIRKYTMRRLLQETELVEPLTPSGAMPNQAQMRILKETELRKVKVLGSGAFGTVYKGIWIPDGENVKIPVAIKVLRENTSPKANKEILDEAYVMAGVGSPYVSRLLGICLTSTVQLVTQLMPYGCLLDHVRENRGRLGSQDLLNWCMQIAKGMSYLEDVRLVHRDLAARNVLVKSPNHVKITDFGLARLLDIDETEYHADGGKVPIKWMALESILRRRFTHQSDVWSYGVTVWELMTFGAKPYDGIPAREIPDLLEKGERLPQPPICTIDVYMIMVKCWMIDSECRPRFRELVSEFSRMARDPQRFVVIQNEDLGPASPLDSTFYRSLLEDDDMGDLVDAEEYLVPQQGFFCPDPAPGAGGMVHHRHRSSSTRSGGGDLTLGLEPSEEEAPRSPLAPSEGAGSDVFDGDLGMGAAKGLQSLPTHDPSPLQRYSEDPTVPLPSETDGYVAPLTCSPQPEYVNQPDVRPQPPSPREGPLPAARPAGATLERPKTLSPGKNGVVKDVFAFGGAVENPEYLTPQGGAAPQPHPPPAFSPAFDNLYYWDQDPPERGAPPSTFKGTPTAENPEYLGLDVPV

As to `C[C@]12CC[C@@H]3c4ccc(O)cc4CC[C@H]3[C@@H]1CC[C@@H]2OC(=O)CCC(=O)O`, the viability – broadly, a read-out of living cells in per cent, often relative to untreated cells – in assay [1] is 118%; in assay [3], 118% (inactive); in assay [4] it was 99.3% (inactive); in assay [5], 105% (inactive); in assay [6] (setting [7]) it was 104%; in assay [6] (setting [8]) it was 105%. Also, the Her2 level in assay [2] is 111% (inactive). Moreover, the differential viability (reversal) in assay [6] (H69AR cells + 2 uM doxorubicin) was 0.94% (inactive).

Consider `Nc1nc(F)nc2c1ncn2[C@@H]1O[C@H](CO)[C@@H](O)[C@@H]1O`, for which the viability in assay [1] was 97%; in assay [3], 97% (inactive); in assay [4], 65.7% (inactive); in assay [5], 103% (inactive); in assay [6] (setting [7]), 106%; in assay [6] (setting [8]), 103%. In assay [2], the Her2 level was 104% (inactive). In assay [6] (H69AR cells + 2 uM doxorubicin), the differential viability (reversal) was -2.94% (inactive).

Take `CN(C)[C@@H]1C(=O)C(C(N)=O)=C(O)[C@@]2(O)C(=O)C3=C(O)c4c(O)ccc(Cl)c4[C@@H](O)[C@H]3C[C@@H]12`: the viability in assay [1] was 140%; in assay [3], 140% (inactive); in assay [4], 101% (inactive); in assay [5], 84.2% (inactive); in assay [6] (setting [7]) it was 83.6%; in assay [6] (setting [8]), 84.2%. In assay [2], the Her2 level is 108% (inactive). Also, the differential viability (reversal) in assay [6] (H69AR cells + 2 uM doxorubicin) was 0.66% (inactive).

In the case of `CC(=O)OCC(=O)[C@@]1(O)[C@H](C)C[C@H]2[C@@H]3CCC4=CC(=O)C=C[C@]4(C)[C@@]3(F)[C@@H](O)C[C@@]21C`, the viability was 118% in assay [1]; 118% (inactive) in assay [3]; 101% (inactive) in assay [4]; 93.5% (inactive) in assay [5]; 109% in assay [6] (setting [7]); 93.5% in assay [6] (setting [8]). For the same molecule, the Her2 level in assay [2] was 116% (inactive). Further, the differential viability (reversal) in assay [6] (H69AR cells + 2 uM doxorubicin) is -15.8% (inactive).

Regarding `Cn1cc(NC(=O)c2cc(NC(=O)c3cc(NC=O)cn3C)cn2C)cc1C(=O)NCCC(=N)N`, the viability in assay [1] was 96%; in assay [3], 96% (inactive); in assay [4], 90.6% (inactive); in assay [5], 83.1% (inactive); in assay [6] (setting [7]) it was 96.3%; in assay [6] (setting [8]), 83.1%. The Her2 level in assay [2] was 87.5% (inactive). Besides, the differential viability (reversal) in assay [6] (H69AR cells + 2 uM doxorubicin) was -13.2% (inactive).

On to `C[C@]12CCC(=O)C=C1CC[C@@H]1[C@@H]2C(=O)C[C@@]2(C)[C@H]1CC[C@]2(O)C(=O)CO`, for which the viability is 82.5% in assay [1]; 82.5% (inactive) in assay [3]; 98% (inactive) in assay [4]; 101% (inactive) in assay [5]; 88.8% in assay [6] (setting [7]); 101% in assay [6] (setting [8]). The Her2 level in assay [2] is 110% (inactive). Also, the differential viability (reversal) in assay [6] (H69AR cells + 2 uM doxorubicin) is 12.6% (inactive).

Consider `CC[N+](C)(C)c1cccc(O)c1`, for which the viability was 97.5% in assay [1]; 97.5% (inactive) in assay [3]; 81.1% (inactive) in assay [4]; 95% (inactive) in assay [5]; 85.3% in assay [6] (setting [7]); 95% in assay [6] (setting [8]). In addition, the Her2 level in assay [2] was 94.5% (inactive). Also, in assay [6] (H69AR cells + 2 uM doxorubicin), the differential viability (reversal) is 9.69% (inactive).

Take `CC(=O)N[C@@H](CS)C(=O)O`: the viability in assay [1] is 105%; in assay [3] it was 105% (inactive); in assay [4] it was 90.8% (inactive); in assay [5], 101% (inactive); in assay [6] (setting [7]), 88.6%; in assay [6] (setting [8]), 101%. Further, the Her2 level in assay [2] was 105% (inactive). The differential viability (reversal) in assay [6] (H69AR cells + 2 uM doxorubicin) is 12.8% (inactive).

`CCS(=O)(=O)CCn1c([N+](=O)[O-])cnc1C`: the viability in assay [1] is 89.5%; in assay [3], 89.5% (inactive); in assay [4] it was 105% (inactive); in assay [5], 100% (inactive); in assay [6] (setting [7]) it was 90.9%; in assay [6] (setting [8]), 100%. Also, in assay [2], the Her2 level was 122% (inactive). In addition, the differential viability (reversal) in assay [6] (H69AR cells + 2 uM doxorubicin) is 9.26% (inactive).

Take `C[C@@H]1C[C@H]2[C@@H]3CCC4=CC(=O)C=C[C@]4(C)[C@@]3(F)[C@@H](O)C[C@]2(C)[C@@]1(O)C(=O)COP(=O)(O)O`: the viability in assay [1] was 99%; in assay [3], 99% (inactive); in assay [4], 102% (inactive); in assay [5], 97.9% (inactive); in assay [6] (setting [7]) it was 122%; in assay [6] (setting [8]) it was 97.9%. The Her2 level in assay [2] is 125% (inactive). The differential viability (reversal) in assay [6] (H69AR cells + 2 uM doxorubicin) is -24.3% (inactive).

Regarding `O=C(O)CCC(=O)Nc1ccc(S(=O)(=O)Nc2nccs2)cc1`, the viability in assay [1] was 122%; in assay [3], 122% (inactive); in assay [4], 75.4% (inactive); in assay [5] it was 94.4% (inactive); in assay [6] (setting [7]) it was 96.9%; in assay [6] (setting [8]), 94.4%. In assay [2], the Her2 level was 98.5% (inactive). Moreover, in assay [6] (H69AR cells + 2 uM doxorubicin), the differential viability (reversal) was -2.46% (inactive).

With `c1ccc2[nH]c(-c3cscn3)nc2c1`, the viability in assay [1] is 106%; in assay [3] it was 106% (inactive); in assay [4], 91.1% (inactive); in assay [5], 97.9% (inactive); in assay [6] (setting [7]) it was 102%; in assay [6] (setting [8]), 97.9%. Moreover, in assay [2], the Her2 level is 104% (inactive). In addition, the differential viability (reversal) in assay [6] (H69AR cells + 2 uM doxorubicin) was -4.19% (inactive).

Turning to `CN1CCN(CC(=O)N2c3ccccc3C(=O)Nc3cccnc32)CC1`, the viability is 122% in assay [1]; 122% (inactive) in assay [3]; 98.8% (inactive) in assay [4]; 96.1% (inactive) in assay [5]; 90% in assay [6] (setting [7]); 96.1% in assay [6] (setting [8]). In addition, the Her2 level in assay [2] is 98.5% (inactive). For the same molecule, the differential viability (reversal) in assay [6] (H69AR cells + 2 uM doxorubicin) is 6.04% (inactive).

As for `NS(=O)(=O)c1cc2c(cc1Cl)NC(C1C[C@H]3C=C[C@@H]1C3)NS2(=O)=O` (some centres undefined), the viability in assay [1] is 110%; in assay [3], 110% (inactive); in assay [4], 88.3% (inactive); in assay [5], 92.7% (inactive); in assay [6] (setting [7]) it was 104%; in assay [6] (setting [8]) it was 92.7%. Also, the Her2 level in assay [2] is 130% (inactive). Besides, the differential viability (reversal) in assay [6] (H69AR cells + 2 uM doxorubicin) was -10.8% (inactive).

For `CCOC(=O)CCC(=O)O[C@H]1[C@H](O[C@@H]2[C@@H](C)[C@H](O[C@H]3C[C@@](C)(OC)[C@@H](O)[C@H](C)O3)[C@@H](C)C(=O)O[C@H](CC)[C@@](C)(O)[C@H](O)[C@@H](C)C(=O)[C@H](C)C[C@@]2(C)O)O[C@H](C)C[C@@H]1N(C)C`, the viability in assay [1] is 97%; in assay [3], 97% (inactive); in assay [4], 79.6% (inactive); in assay [5] it was 89.8% (inactive); in assay [6] (setting [7]), 90.4%; in assay [6] (setting [8]), 89.8%. Moreover, the Her2 level in assay [2] was 98% (inactive). For the same molecule, the differential viability (reversal) in assay [6] (H69AR cells + 2 uM doxorubicin) is -0.63% (inactive).

On to `Cc1ccccc1C(OCCN(C)C)c1ccccc1` (centres undefined), for which the viability is 93% in assay [1]; 93% (inactive) in assay [3]; 98.9% (inactive) in assay [4]; 91.3% (inactive) in assay [5]; 80.5% in assay [6] (setting [7]); 91.3% in assay [6] (setting [8]). The Her2 level in assay [2] is 86% (inactive). Besides, the differential viability (reversal) in assay [6] (H69AR cells + 2 uM doxorubicin) was 10.8% (inactive).

Turning to `Cc1ccc(C)c(OCCCC(C)(C)C(=O)O)c1`, the viability was 130% in assay [1]; 130% (inactive) in assay [3]; 100% (inactive) in assay [4]; 109% (inactive) in assay [5]; 91.5% in assay [6] (setting [7]); 109% in assay [6] (setting [8]). Also, the Her2 level in assay [2] is 104% (inactive). The differential viability (reversal) in assay [6] (H69AR cells + 2 uM doxorubicin) was 17.2% (inactive).

As to `N=c1c[n+](N2CCOCC2)[n-]o1`, the viability is 114% in assay [1]; 114% (inactive) in assay [3]; 97.7% (inactive) in assay [4]; 96.5% (inactive) in assay [5]; 101% in assay [6] (setting [7]); 96.5% in assay [6] (setting [8]). For the same molecule, in assay [2], the Her2 level was 100% (inactive). Besides, the differential viability (reversal) in assay [6] (H69AR cells + 2 uM doxorubicin) was -4.17% (inactive).

The record behind these values is PubChem BioAssay.
